For twelve sequences, binding signal results are on record in publication PMC5700166.

Test in all cases: protein-binding microarray (PBM); PBM: ~300 nM protein, 6 mM HEPES pH 7.8, 80 mM KCl, 0.5 mM EDTA, 0.5 mM EGTA, 6% glycerol, 35 ng/ul poly-dIdC, 1% milk, 1 h, room temperature; Ap Aiptasia and Nv Nematostella (sea anemones) / Co Capsaspora / Aq Amphimedon (sponge) / Dm Drosophila / Hu human; RHD is the Rel homology domain; high values mean tight binding
Holding throughout (conditions): dsDNA, one strand shown

In one experiment the target is T1, GST-Ap-NF-kB RHD (Exaiptasia pallida (Aiptasia), UniProt A0A913YAJ5 2-422).
T1 sequence: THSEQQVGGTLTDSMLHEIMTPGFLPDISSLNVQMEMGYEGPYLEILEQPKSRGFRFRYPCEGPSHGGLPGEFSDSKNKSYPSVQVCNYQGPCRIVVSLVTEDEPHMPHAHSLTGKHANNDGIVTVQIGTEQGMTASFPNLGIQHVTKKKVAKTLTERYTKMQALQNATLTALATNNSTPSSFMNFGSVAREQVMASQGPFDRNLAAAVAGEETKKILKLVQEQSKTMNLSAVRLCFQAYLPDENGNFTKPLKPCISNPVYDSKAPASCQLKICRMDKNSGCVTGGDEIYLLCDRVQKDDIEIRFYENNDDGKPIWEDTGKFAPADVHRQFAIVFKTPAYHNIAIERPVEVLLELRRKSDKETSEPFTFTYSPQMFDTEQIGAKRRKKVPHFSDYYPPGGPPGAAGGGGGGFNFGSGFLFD

In experiment [1] the target is T2, GST-Nv-NF-kB (Cys allele) (Nematostella vectensis, UniProt E5G601 2-411).
T2 sequence: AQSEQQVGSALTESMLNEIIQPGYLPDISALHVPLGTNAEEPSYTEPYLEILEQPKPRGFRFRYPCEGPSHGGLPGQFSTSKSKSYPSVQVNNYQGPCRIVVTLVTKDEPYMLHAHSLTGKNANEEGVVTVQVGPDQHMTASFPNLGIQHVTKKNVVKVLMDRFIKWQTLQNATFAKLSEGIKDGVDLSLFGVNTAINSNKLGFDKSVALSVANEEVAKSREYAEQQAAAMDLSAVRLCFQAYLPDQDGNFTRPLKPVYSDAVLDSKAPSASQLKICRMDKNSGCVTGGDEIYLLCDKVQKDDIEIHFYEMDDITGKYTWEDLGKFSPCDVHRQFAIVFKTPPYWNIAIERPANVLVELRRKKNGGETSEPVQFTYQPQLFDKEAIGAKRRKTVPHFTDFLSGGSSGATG

In the next experiment the target is T3, GST-Co-NF-kB (Capsaspora owczarzaki, UniProt F1ARL5 200-546).
T3 sequence: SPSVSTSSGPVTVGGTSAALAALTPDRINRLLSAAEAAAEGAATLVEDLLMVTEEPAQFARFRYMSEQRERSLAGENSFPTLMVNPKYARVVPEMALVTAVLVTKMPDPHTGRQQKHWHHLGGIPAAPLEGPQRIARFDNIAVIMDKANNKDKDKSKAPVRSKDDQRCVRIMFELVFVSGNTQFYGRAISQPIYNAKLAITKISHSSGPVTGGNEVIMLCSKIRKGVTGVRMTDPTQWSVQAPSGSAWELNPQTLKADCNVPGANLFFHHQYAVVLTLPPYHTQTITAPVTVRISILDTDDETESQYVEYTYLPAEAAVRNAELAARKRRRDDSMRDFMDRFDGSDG

Another experiment has as its target T4, GST-Dm-Relish (Drosophila melanogaster, UniProt Q94527 99-473).
T4 sequence: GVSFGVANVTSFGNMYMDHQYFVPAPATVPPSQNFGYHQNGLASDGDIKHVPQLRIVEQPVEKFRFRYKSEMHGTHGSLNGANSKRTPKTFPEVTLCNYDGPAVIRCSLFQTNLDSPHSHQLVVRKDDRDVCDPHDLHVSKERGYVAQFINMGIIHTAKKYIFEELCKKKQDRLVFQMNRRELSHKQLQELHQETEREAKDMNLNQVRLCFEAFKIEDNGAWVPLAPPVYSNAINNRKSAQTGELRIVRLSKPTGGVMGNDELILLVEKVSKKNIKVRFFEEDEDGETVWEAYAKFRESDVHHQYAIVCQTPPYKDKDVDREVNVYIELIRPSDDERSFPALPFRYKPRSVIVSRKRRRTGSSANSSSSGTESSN

The target of the next experiment is T5, GST-Aq-NF-kB (Amphimedon queenslandica, UniProt A9Y5G7 2-389).
T5 sequence: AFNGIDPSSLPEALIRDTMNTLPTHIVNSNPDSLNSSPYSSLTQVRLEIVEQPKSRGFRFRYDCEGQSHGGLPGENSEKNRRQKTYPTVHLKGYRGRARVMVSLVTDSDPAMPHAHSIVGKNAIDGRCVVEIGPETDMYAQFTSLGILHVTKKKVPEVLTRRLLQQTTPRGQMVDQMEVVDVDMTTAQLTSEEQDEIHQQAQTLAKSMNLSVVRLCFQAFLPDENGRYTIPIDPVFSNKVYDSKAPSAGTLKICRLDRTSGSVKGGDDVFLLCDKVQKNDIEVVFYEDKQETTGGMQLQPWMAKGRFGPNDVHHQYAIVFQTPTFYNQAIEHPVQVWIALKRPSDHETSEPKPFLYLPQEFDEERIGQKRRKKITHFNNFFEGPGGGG

As to “CCGATTAACATCACGCAATTCCCTGATGTTAATCGGGTCTTGATTCGCTTGACGCTGCTG”, the binding signal in the experiment with GST-Ap-NF-kB RHD worked out at 2.72 z-score; in experiment [1], 4.1 z-score; in the experiment with GST-Co-NF-kB, 2.33 z-score; with GST-Dm-Relish it was 1.52 z-score; in the experiment with GST-Aq-NF-kB, 3.43 z-score.

“CCGATTAACATCACGGATTTCCCTGATGTTAATCGGGTCTTGATTCGCTTGACGCTGCTG”: the binding signal with GST-Ap-NF-kB RHD stood at 3.73 z-score; in experiment [1], 5.2 z-score; in the experiment with GST-Co-NF-kB it was 3.28 z-score; in the experiment with GST-Dm-Relish it was 5.3 z-score; with GST-Aq-NF-kB it was 5.69 z-score.

As for “CCGATTAACATCAGGGGGTAGGATGATGTTAATCGGGTCTTGATTCGCTTGACGCTGCTG”, the binding signal with GST-Ap-NF-kB RHD worked out at 4.15 z-score; in experiment [1] it was 2.75 z-score; with GST-Co-NF-kB, 3.64 z-score; with GST-Dm-Relish it was 1.35 z-score; with GST-Aq-NF-kB it was 2.89 z-score.

As for “CCGATTAACATCAATGCACCCCCTGATGTTAATCGGGTCTTGATTCGCTTGACGCTGCTG”, the binding signal in the experiment with GST-Ap-NF-kB RHD was found to be 4.19 z-score; in experiment [1], 2.93 z-score; in the experiment with GST-Co-NF-kB, 3.47 z-score; with GST-Dm-Relish, 3.29 z-score; in the experiment with GST-Aq-NF-kB it was 3.4 z-score.

For “CCGATTAACATCACGGGAATCCCTGATGTTAATCGGGTCTTGATTCGCTTGACGCTGCTG”, the binding signal with GST-Ap-NF-kB RHD was 6.64 z-score; in experiment [1] it was 5.96 z-score; with GST-Co-NF-kB it was 3.81 z-score; with GST-Dm-Relish, 10.1 z-score; in the experiment with GST-Aq-NF-kB, 7.15 z-score.

On to “CCGATTAACATCAGTAACTCCCTTGATGTTAATCGGGTCTTGATTCGCTTGACGCTGCTG”, for which the binding signal in the experiment with GST-Ap-NF-kB RHD turned out to be 2.54 z-score; in experiment [1], 2.67 z-score; in the experiment with GST-Co-NF-kB it was 1.16 z-score; with GST-Dm-Relish it was 2.91 z-score; in the experiment with GST-Aq-NF-kB, 3.78 z-score.

On to “CCGATTAACATCAGGGAGATACCTGATGTTAATCGGGTCTTGATTCGCTTGACGCTGCTG”, for which the binding signal in the experiment with GST-Ap-NF-kB RHD was determined as 4 z-score; in experiment [1], 4.81 z-score; with GST-Co-NF-kB, 1.64 z-score; with GST-Dm-Relish, 4.25 z-score; with GST-Aq-NF-kB, 7.69 z-score.

In the case of “CCGATTAACATCAGGCCACCCCCTGATGTTAATCGGGTCTTGATTCGCTTGACGCTGCTG”, the binding signal with GST-Ap-NF-kB RHD is 3.91 z-score; in experiment [1], 2.49 z-score; with GST-Co-NF-kB it was 2.66 z-score; with GST-Dm-Relish, 5.42 z-score; with GST-Aq-NF-kB, 5.7 z-score.

With “CCGATTAACATCAGGGCAGCCCCTGATGTTAATCGGGTCTTGATTCGCTTGACGCTGCTG”, the binding signal with GST-Ap-NF-kB RHD was determined as 4.41 z-score; in experiment [1], 4.88 z-score; with GST-Co-NF-kB, 1.25 z-score; with GST-Dm-Relish it was 4.16 z-score; with GST-Aq-NF-kB, 7.43 z-score.

With “CCGATTAACATCACATATTTCCCTGATGTTAATCGGGTCTTGATTCGCTTGACGCTGCTG”, the binding signal in the experiment with GST-Ap-NF-kB RHD amounted to 3.32 z-score; in experiment [1], 4.97 z-score; in the experiment with GST-Co-NF-kB, 4.94 z-score; in the experiment with GST-Dm-Relish, 1.93 z-score; with GST-Aq-NF-kB it was 5.18 z-score.

In the case of “CCGATTAACATCACGGCTTTCCCTGATGTTAATCGGGTCTTGATTCGCTTGACGCTGCTG”, the binding signal with GST-Ap-NF-kB RHD is 2.31 z-score; in experiment [1], 3.5 z-score; with GST-Co-NF-kB, 2.32 z-score; in the experiment with GST-Dm-Relish, 2.21 z-score; in the experiment with GST-Aq-NF-kB, 3.7 z-score.

Turning to “CCGATTAACATCAAGGGGAGTCCTGATGTTAATCGGGTCTTGATTCGCTTGACGCTGCTG”, the binding signal stood at 6.71 z-score with GST-Ap-NF-kB RHD; 4.83 z-score in experiment [1]; 2.5 z-score in the experiment with GST-Co-NF-kB; 8.01 z-score with GST-Dm-Relish; 5.29 z-score in the experiment with GST-Aq-NF-kB.
